Screening results from PubChem.
TLR4-MyD88 BLA: TLR4-MyD88 interaction inhibition in cells | HeLa CL3-4 TLR4/MyD88 BLA complementation, FRET ratio | inhibition, % at 8.4 µM | 200,000 compounds, 0.18% hits | AID 861; in the data active means inhibition above about 25%;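 further: 0% = vehicle and 100% = reference inhibitor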
PRMT1 inh: inhibitors of human PRMT1; inhibition, % at 2.79 µM; recombinant PRMT1, activity-based probe fluorescence polarization; 370,000 compounds, 1.3% hits; Q99873;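 active means inhibition above about 21% made by adding two undisclosed values, limit read from the data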
ABHD5 PLIN5 PPI: blocks binding of human ABHD5 to perilipin-5; Q00G26+Q8WTS1; Split G. princeps luciferase complementation, luminescence, 4 h; inhibition, % at 4 µM; 360,000 compounds, 0.78% hits; AID 602281;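 active means inhibition above the mean inhibition across every tested compound plus 3 SD, cut at about 22% in these data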;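 further: 0% = DMSO only wells and the 100% control is not disclosed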
TLR9-MyD88 block: TLR9-MyD88 interaction inhibition | 340,000 compounds, 0.21% hits | CHO BLA complementation TLR9-MyD88, CCF4 FRET ratio | Q9NR96+Q99836 | inhibition, % at 4.98 µM;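 active means inhibition above the mean over all tested compounds plus 3 SD, cut at about 21% in these data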;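 further: 0% = DMSO only wells and 100% = clavulanate BLA inhibitor control wells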
NOD2-RIPK2 inh: NOD2-RIPK2 protein interaction inhibition. CHO BLA complementation NOD2-RIPK2, CCF4 ratio. 360,000 compounds, 0.38% hits. inhibition, % at 4.98 µM; in the data active means inhibition above about 21%;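 further: 0% = vehicle only and 100% = reference blocker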
rCAG binder: molecules binding r(CAG) RNA repeats. r(CAG) RNA repeat, TO-PRO-1 dye displacement fluorescence. inhibition, % at 3 µM. 370,000 compounds, 1.3% hits. AID 651821;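 active means inhibition above the plate cutoff, the mean of all test compounds on that plate plus 3 SD, cut at about 35% in these data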;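 further: 0% = DMSO alone and 100% = 100 µM mitoxantrone as full dye displacement; higher means more dye released from RNA so lower well fluorescence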
ABHD5-PLIN5 conf: confirmation of human ABHD5-PLIN5 interaction inhibitors; shares compounds with ABHD5 PLIN5 PPI; biochemical ABHD5-PLIN5 interaction, luminescence; inhibition, % at 4 µM; 2,200 compounds, 67% hits; in the data active means inhibition above about 23%;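 further: 0% = DMSO vehicle wells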
HNF4 split-luc: active in HNF4 split-luciferase counter-screen for ABHD5-PLIN5 inhibitors. HNF4 dimerization, luminescence, biochemical. inhibition, % at 4 µM. 2,200 compounds, 77% hits. shares compounds with ABHD5 PLIN5 PPI;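 active means mean inhibition across replicate wells exceeding the computed hit threshold, cut at about 13% in these data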;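 further: light from luciferase halves that rejoin when HNF4 fusion proteins dimerize; 0% = DMSO only wells and the 100% control is not given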
Target sequence (P41235 whole entry, looked up, the tested form may be a part): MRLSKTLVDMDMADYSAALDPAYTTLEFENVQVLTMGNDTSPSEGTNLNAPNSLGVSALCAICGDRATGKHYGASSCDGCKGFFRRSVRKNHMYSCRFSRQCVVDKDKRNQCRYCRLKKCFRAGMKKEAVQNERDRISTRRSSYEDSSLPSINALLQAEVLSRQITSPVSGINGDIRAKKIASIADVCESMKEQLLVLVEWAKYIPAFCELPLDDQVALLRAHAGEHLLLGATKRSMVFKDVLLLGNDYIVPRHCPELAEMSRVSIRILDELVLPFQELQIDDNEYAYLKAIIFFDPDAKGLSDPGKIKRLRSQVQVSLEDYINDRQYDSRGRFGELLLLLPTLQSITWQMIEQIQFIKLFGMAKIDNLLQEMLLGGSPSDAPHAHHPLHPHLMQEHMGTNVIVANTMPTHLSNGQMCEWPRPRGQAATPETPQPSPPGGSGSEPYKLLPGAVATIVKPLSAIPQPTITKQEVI
Starred values were filed as active, the others as inactive; nt = no result shown. Shown are actives, neighbours in structure and some others; about 3.3% of the full set was active somewhere.

SMILES	TLR4-MyD88 BLA	PRMT1 inh	ABHD5 PLIN5 PPI	TLR9-MyD88 block	NOD2-RIPK2 inh	rCAG binder	ABHD5-PLIN5 conf	HNF4 split-luc
COc1ccc([C@@H]2C[C@H]3[C@@H](CN2)CON3C)cc1	nt	0	nt	nt	nt	2	nt	nt
C=CCn1c(O)c(/C=C2\C=Nc3ccccc32)c(=O)[nH]c1=O	nt	8	12	nt	-12	2	nt	nt
CC(C)(C)n1nnnc1C(CCc1ccccc1)N1CCC2(CC1)C(=O)NCN2c1ccccc1 (centres undefined)	nt	-3	0	nt	-2	4	nt	nt
O=C1c2cccc3cccc(c23)C(=O)N1/N=C/c1c(O)n(-c2ccccc2)c(=O)[nH]c1=O	-17	4	24*	-1	-5	1	13	18*
C[C@]12CC[C@H](O)C[C@H]1CC[C@@H]1[C@@H]2CC[C@]2(C)[C@@H](C3=CC(=O)OC3)CC[C@]12O	nt	-1	7	5	-3	0	nt	nt
COc1cc(/C=C2\C(=O)NC(=O)N(c3ccccc3)C2=O)cc(OC)c1O	6	8	34*	-1	-8	-4	17	22*
Nc1c(C(=O)NCc2ccco2)c2nc3ccccc3nc2n1CCN1CCCCC1	-3	3	24*	-4	2	4	12	8
CN1/C(=C\C=C\C2=[N+](C)c3ccc4ccccc4c3C2(C)C)C(C)(C)c2ccccc21	-8	nt	nt	nt	nt	nt	nt	nt
COc1ccccc1-n1c(O)c(/C=C2\C=Nc3ccccc32)c(=O)[nH]c1=O	nt	2	29*	5	-3	5	24*	28*
CC(C)(O)/C=C/C(=O)C(C)(O)C1C(O)CC2(C)C3CC=C4C(C=C(O)C(=O)C4(C)C)C3(C)C(=O)CC12C (centres undefined)	nt	-6	42*	12	13	-1	68*	50*
O=C(O)CCn1cc(C=C2C(=O)NC(=O)NC2=O)c(-c2cc3ccccc3oc2=O)n1	-9	19	22*	-2	-9	7	nt	nt
CC(NC(=O)OC1CC2CCC1(C)C2(C)C)P(=O)(Oc1ccccc1)Oc1ccccc1 (centres undefined)	nt	-2	nt	nt	nt	nt	nt	nt
C=C1C(=O)C(C)=C2C(=O)N3Cc4[nH]c5ccccc5c4CC3(C(=O)OC)C12 (centres undefined)	nt	11	nt	nt	nt	15	nt	nt
CCCCCCCSc1cc(OC)c(CCN(C)C)cc1OC	8	-3	28*	4	3	-3	17	1
CCOC(=O)[C@]12Cc3cc(Cl)ccc3[C@H]1N(Cc1ccccc1)C(=O)c1ccccc12	nt	-1	2	-3	-7	-2	nt	nt
CC(C)C[C@H]1C(=O)N2CCC[C@H]2[C@]2(O)O[C@](NC(=O)[C@@H]3C=C4c5cccc6[nH]cc(c56)C[C@H]4N(C)C3)(C(C)C)C(=O)N12	nt	nt	6	-15	0	nt	nt	nt
C[C@]12CC[C@@H](O)C[C@@H]1CC[C@@H]1[C@@H]2CC[C@]2(C)C(=O)[C@H](O)C[C@@H]12	nt	nt	0	5	7	nt	nt	nt
CCCCCCCCn1sccc1=O	nt	18	90*	1	15	3	89*	107*
O=C(NCCN1CCC2(CC1)C(=O)NCN2c1ccccc1)c1cccs1	nt	-2	nt	nt	nt	2	nt	nt
O=C(O)Cn1cc(C=C2C(=O)NC(=O)NC2=O)c2ccccc21	nt	12	32*	6	-7	8	12	12
CCN(CC)C(=O)Cn1cc(/C=C2\C(=O)NC(=O)N(c3ccccc3F)C2=O)c2ccccc21	nt	-1	23*	0	1	2	nt	nt
O=C1NC(=O)N(c2ccc3c(c2)OCO3)C(=O)/C1=C/c1ccsc1	4	13	30*	-2	4	3	66*	55*
C=C1C(=O)OC2CC(C)C3C=CC(=O)C3(C)C(O)C12 (centres undefined)	nt	nt	79*	8	20	nt	93*	90*
N#CCCC#N	nt	-2	nt	nt	nt	1	nt	nt
COc1cc(/C=N/n2cnnc2)ccc1OC(=O)N(C)C	-7	-2	-8	6	4	0	nt	nt
O=C1NC(=O)C(=Cc2ccc(-c3ccc(S(=O)(=O)N4CCOCC4)cc3)o2)C(=O)N1	nt	14	33*	1	-12	4	91*	93*
